A short description of experiment [1]: Nuclear factor erythroid 2-related factor 2/antioxidant responsive element (Nrf2/ARE) small molecule agonists: qHTS cell viability counter screen in human keratinocytes (AID 1919968; active = well fitted curve in the direction sought with a large enough effect in the repeat runs; an effect the other way counts as inactive or inconclusive; also: nearly all actives have a fitted effect of over 55% in size; also: potency is read from the fitted curve at half-maximal effect). The procedure, abridged: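 Parallel cytotoxicity read: KeratinoSens HaCaT cells, compound treatment 23 h, viability by CellTiter-Fluor fluorescence 1 h post-reagent.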
Experiment [2] in a line: Nuclear factor erythroid 2-related factor 2/antioxidant responsive element (Nrf2/ARE) small molecule agonists: luciferase reporter gene qHTS assay in human keratinocytes (AID 1919969). Also: nearly all actives have a fitted effect of over 35% in size. Also: potency is read from the fitted curve at half-maximal effect.
In experiment [3] the target is Gonadotropin-releasing hormone receptor (Homo sapiens) (UniProt P30968). Description: Human gonadotropin-releasing hormone receptor (GnRHR) small molecule agonists, calcium flux assay in GnRHR-HEK293 cells (AID 1920063). Also: nearly all actives have a fitted effect of over 35% in size. The method in brief:
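Calcium flux, agonist mode, human GnRHR stably integrated in HEK293; dye 1 h at 37 C before compound; Ex/Em=480/540 kinetic read, 3 min; 15 concentrations, triplicate.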

The target of experiment [4] is KiSS-1 receptor (Homo sapiens) (UniProt Q969F8). Description: Human kisspeptin (KISS1R) small molecule agonists, calcium flux assay in KISS1R-HEK293 cells (AID 1920064; active = well fitted curve in the direction sought with a large enough effect in the repeat runs; an effect the other way counts as inactive or inconclusive). The procedure, abridged: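 Triplicate 15-concentration series were applied to dye-loaded human KISS1R HEK293 cells, and agonist-evoked calcium fluorescence was captured for 3 min.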
Sequence of KiSS-1 receptor (Homo sapiens) (Q969F8 whole entry, looked up): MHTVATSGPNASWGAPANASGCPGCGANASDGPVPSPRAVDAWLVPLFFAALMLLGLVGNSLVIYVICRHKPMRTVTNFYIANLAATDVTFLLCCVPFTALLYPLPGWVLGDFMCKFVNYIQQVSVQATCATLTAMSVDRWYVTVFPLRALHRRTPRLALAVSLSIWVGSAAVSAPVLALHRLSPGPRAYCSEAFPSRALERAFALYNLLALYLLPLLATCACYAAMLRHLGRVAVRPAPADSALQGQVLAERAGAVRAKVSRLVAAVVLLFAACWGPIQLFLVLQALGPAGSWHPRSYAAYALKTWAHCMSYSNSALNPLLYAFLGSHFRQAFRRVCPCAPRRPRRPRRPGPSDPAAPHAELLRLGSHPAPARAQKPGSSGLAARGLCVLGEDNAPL
(In general: Calcium assays in cells follow changes in intracellular calcium, usually with a dye or a luminescent sensor.)

Experiment [5] in a line: G protein-coupled receptor (GPCR) small molecule agonists, calcium flux assay: HEK293 wild type cell line counter screen (AID 1920065). The procedure, abridged:
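Non-specific calcium responders were flagged by adding DMSO-dissolved compounds to dye-loaded cells and reading 480/540 nm fluorescence each second for 3 min; ATP served as positive control.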

A short description of experiment [6]: p53 small molecule agonists, cell-based qHTS assay with human liver microsomes (AID 1963577). The procedure, abridged:
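Fluorescence of the beta-lactamase reporter in p53RE-bla cells, detected with LiveBLAzer substrate (2 h, room temperature, dark), served as the read-out after 16 h compound exposure at 37 C with human liver microsomes and NADPH, each 0.5 mg/mL final.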
On the technique in general: Quantitative high-throughput screening tests each substance at several concentrations.

Experiment [7] can be described thus: p53 small molecule agonists, cell-based qHTS assay with rat liver microsomes (AID 1963578). The procedure, abridged: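 Cells carrying a p53 response element–beta-lactamase reporter were plated and rested 5 h, then dosed with compound in DMSO plus rat liver microsomes and NADPH, each at 0.5 mg/mL final. After 16 h at 37 C, LiveBLAzer substrate was added for 2 h.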

A short description of experiment [8]: p53 small molecule agonists, cell-based qHTS assay with human liver microsomes: qHTS cell viability counter screen (AID 1963579). Also: nearly all actives have a fitted effect of over 45% in size. The method in brief: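 Cytotoxicity counter screen: p53RE-bla, 4,000 cells/well; 5 h settle, 37 C/5% CO2; cpd + HLM 0.5 mg/mL + NADPH 0.5 mg/mL (final); 16 h, 37 C; CellTiter-Glo, 30 min RT, luminescence.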
Experiment [9] can be described thus: p53 small molecule agonists, cell-based qHTS assay: qHTS cell viability counter screen (AID 1963581). Also: nearly all actives have a fitted effect of over 45% in size. The method in brief:
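Multiplexed with the reporter read, a CellTiter-Glo step (30 min, room temperature) gauges ATP-based viability of HCT-116 p53RE-bla cells after 16 h compound incubation at 37 C.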

Experiment [10] is described as follows: p53 small molecule agonists, cell-based qHTS assay (AID 1963582; active = well fitted activation curve with a large enough effect in the signal ratio in the repeat runs, not every such curve was filed as active; the % refers to the signal ratio). The procedure, abridged: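 Beta-lactamase reporter cells (p53RE-bla) treated with compounds for 16 h at 37 C; FRET substrate, 2 h, room temperature; fluorescence intensity.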
The target of experiment [11] is 5-hydroxytryptamine receptor 2A (Homo sapiens) (UniProt P28223). Description: 5-hydroxytryptamine receptor 2A (HTR2A) small molecule antagonists, cell-based qHTS assay (AID 1963586). Also: nearly all actives have a fitted effect of over 45% in size. The method in brief:
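CHO cells stably expressing human HTR2A were plated for 18 h at 37 C, then loaded with calcium dye for 1 h. Compounds were preincubated 5 min at room temperature before DOI (4 nM solution) was added. Kinetic fluorescence was read for 3 min.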

Experiment [12] shares this target. As to the kind of experiment: 5-hydroxytryptamine receptor 2A (HTR2A) small molecule agonists, cell-based qHTS assay (AID 1963587). Also: nearly all actives have a fitted effect of over 30% in size. The method in brief: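 Kinetic calcium-flux fluorescence (2 min, 1 sec intervals) after compound addition in agonist mode. HTR2A-CHO cells were cultured 18 h, then dye-loaded 1 h at 37 C.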
Experiment [13] concerns the target Muscarinic acetylcholine receptor M1 (Homo sapiens) (UniProt P11229). Description: Cholinergic receptor muscarinic 1 (CHRM1) small molecule antagonists, cell-based qHTS assay (AID 1963588). Also: nearly all actives have a fitted effect of over 40% in size. The procedure, abridged: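 Compounds were tested at 15 concentrations in three independent runs. Dye-loaded CHRM1-CHO cells were exposed 5 min at room temperature before stimulation by acetylcholine added at 50nM. Intracellular calcium was read kinetically on FDSS for 3 min.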

Experiment [14] has the same target. Description: Cholinergic receptor muscarinic 1 (CHRM1) small molecule agonists, cell-based qHTS assay (AID 1963589). Also: nearly all actives have a fitted effect of over 35% in size. The method in brief: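 qHTS, 15-point titration, 3 independent runs: compounds pin-transferred onto dye-loaded CHRM1-CHO cells (human M1), calcium fluorescence followed every second to detect agonism.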
The nature of experiment [15]: cAMP Responsive Elements (CRE) small molecule agonists, cell-based qHTS assay (AID 1963590). The procedure, abridged:
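Quantitative HTS for CRE agonists: HEK 293T CRE-bla cells, overnight plating, 3 h compound incubation at 37 C/5% CO2, then 2 h room-temperature LiveBLAzer B/G FRET substrate loading.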

Experiment [16] in a line: cAMP Responsive Elements (CRE) small molecule antagonists, cell-based qHTS assay (AID 1963591; active = well fitted inhibition curve with a large enough effect in the signal ratio in the repeat runs, not every such curve was filed as active; the % refers to the signal ratio). The method in brief:
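Fluorescence intensity from cleaved LiveBLAzer B/G substrate (2 h, room temperature) quantified CRE-bla activity in HEK 293T cells exposed 3 h to compound with 0.25 uM final NKH477.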

Experiment [17] deals with Beta-2 adrenergic receptor (Homo sapiens) (UniProt P07550). As to the kind of experiment: Adrenergic beta2 receptor (ADRB2) small molecule antagonists, cell-based qHTS assay (AID 1963592). Also: series mostly up to about 92 µM; nearly all actives have a fitted effect of over 50% in size. The procedure, abridged: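 Assay format: CHO-ADRB2 cells, 18-20hr seeding at 37C/5% CO2, then compound plus 1nM isoproterenol agonist mix for 0.5hr RT. Homogeneous time-resolved fluorescence cAMP detection after 1hr, expressed as 665/615 nm ratio.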
Sequence of Beta-2 adrenergic receptor (Homo sapiens) (P07550 whole entry, looked up): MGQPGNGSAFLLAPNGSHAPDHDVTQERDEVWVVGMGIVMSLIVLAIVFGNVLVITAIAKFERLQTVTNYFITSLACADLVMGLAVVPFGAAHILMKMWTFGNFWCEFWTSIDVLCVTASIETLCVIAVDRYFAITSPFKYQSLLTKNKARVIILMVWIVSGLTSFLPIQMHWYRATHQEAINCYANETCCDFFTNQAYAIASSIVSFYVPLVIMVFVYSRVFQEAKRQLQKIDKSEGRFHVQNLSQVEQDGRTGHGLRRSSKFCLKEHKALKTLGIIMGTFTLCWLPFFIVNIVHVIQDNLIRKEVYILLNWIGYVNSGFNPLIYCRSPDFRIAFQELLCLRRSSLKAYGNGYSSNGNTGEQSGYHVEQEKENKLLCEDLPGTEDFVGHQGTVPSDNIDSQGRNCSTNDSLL

Experiment [18] deals with D(2) dopamine receptor (Homo sapiens) (UniProt P14416). As to the kind of experiment: Dopamine D2 receptor (DRD2) small molecule agonists, cell-based qHTS assay (AID 1963594). Also: nearly all actives have a fitted effect of over 35% in size. The method in brief: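 cAMP accumulation in DRD2-HEK293 cells measured by HTRF after 1 h detection; compounds added 10 min before NKH477 (200nM […]) forskolin-analogue stimulation, 30 min at room temperature, with Ro20-1724 present at 0.1 mM final.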
Sequence of D(2) dopamine receptor (Homo sapiens) (P14416 whole entry, looked up): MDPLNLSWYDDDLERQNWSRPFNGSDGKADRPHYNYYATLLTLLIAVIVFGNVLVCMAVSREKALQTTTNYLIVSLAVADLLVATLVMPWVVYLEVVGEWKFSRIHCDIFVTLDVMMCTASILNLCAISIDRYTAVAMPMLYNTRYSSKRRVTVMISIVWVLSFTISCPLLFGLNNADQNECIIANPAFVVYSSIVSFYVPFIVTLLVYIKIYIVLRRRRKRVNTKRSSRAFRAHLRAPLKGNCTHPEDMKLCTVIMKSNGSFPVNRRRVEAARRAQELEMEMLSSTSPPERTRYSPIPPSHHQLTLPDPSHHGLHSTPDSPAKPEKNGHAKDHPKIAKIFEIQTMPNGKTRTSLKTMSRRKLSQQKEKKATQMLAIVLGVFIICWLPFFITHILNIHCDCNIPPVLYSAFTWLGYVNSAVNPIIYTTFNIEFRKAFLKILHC

For experiment [19] the target is unchanged. Description: Dopamine D2 receptor (DRD2) small molecule antagonists, cell-based qHTS assay (AID 1963595; active = well fitted inhibition curve with a large enough effect in the signal ratio in the repeat runs, with a control signal flat; the % refers to the signal ratio; also: potency is read from the fitted curve at half-maximal effect). The procedure, abridged: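 Antagonist mode in DRD2-HEK293 cells: after compound addition with 0.1 mM Ro20-1724, cells received quinpirole (12 nM) and NKH477 (200 nM) for 30 min at room temperature; HTRF cAMP read after 1 h detection.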
Experiment [20] can be described thus: p53 small molecule agonists, cell-based qHTS assay with rat liver microsomes: qHTS cell viability counter screen (AID 1963580). Also: nearly all actives have a fitted effect of over 45% in size. The method in brief: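 Rat liver microsome (0.5 mg/mL final) and NADPH (0.5 mg/mL final) co-incubation with compounds for 16 h at 37 C on HCT-116 p53RE-bla cells; cytotoxicity taken from intracellular ATP luminescence.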

This note sets out measurements from PubChem BioAssay (Tox21).

Each structure is given as a SMILES string. Several values for one entry are separate records, joined by “and”; a condition that tells them apart may be missing. Equal values may be shown once. Inconclusive results are not listed. Some compounds were tested as several samples or in several runs, with calls that do not always agree. Activity calls are given as the source filed them. Unless noted, calls follow the shape of the full dose curve.

Sequence of Muscarinic acetylcholine receptor M1 (Homo sapiens) (P11229 whole entry, looked up): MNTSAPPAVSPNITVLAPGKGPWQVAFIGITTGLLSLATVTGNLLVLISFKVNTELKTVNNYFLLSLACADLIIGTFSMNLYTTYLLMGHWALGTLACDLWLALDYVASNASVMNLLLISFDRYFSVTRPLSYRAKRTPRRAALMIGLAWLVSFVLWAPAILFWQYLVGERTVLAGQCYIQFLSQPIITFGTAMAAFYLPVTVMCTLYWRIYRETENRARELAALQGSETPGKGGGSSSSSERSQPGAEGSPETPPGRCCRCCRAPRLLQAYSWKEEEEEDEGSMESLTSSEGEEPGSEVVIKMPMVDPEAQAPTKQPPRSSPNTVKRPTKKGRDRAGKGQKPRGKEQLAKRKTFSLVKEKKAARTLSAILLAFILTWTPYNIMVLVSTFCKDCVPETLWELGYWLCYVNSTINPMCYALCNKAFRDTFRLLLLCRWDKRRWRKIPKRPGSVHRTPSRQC
Sequence of Gonadotropin-releasing hormone receptor (Homo sapiens) (P30968 whole entry, looked up): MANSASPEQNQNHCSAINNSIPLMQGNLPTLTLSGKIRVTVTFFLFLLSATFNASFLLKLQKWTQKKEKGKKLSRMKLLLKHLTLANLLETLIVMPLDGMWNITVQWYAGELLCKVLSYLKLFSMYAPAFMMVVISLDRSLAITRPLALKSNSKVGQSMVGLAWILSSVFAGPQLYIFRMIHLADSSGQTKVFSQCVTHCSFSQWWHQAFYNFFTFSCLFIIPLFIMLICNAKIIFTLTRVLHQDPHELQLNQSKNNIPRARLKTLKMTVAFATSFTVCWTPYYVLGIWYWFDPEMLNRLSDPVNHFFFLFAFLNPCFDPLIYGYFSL
Sequence of 5-hydroxytryptamine receptor 2A (Homo sapiens) (P28223 whole entry, looked up): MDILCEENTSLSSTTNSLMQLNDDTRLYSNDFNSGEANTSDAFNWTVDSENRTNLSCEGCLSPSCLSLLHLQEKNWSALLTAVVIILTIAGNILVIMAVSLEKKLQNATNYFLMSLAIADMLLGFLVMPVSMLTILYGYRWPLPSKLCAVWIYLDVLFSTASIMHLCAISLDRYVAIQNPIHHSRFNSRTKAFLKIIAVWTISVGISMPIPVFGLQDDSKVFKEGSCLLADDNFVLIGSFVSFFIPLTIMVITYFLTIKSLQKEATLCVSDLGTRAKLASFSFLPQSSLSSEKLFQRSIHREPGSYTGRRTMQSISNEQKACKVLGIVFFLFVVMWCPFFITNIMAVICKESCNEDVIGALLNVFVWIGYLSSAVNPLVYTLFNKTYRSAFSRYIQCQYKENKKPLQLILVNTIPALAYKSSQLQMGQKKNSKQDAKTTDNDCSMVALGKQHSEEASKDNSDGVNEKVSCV

For `NCc1cccnc1`, the Potency entry in experiment [1], in experiment [2], in [3], in experiment [4], in [5] and in experiment [6] was “inactive” each time. For the same molecule, the Potency entry in [7], in experiment [8], in experiment [9], in experiment [10], in [11] and in experiment [12] was “inactive” in each case. Besides, the Potency result in experiment [13], in experiment [14], in experiment [15], in experiment [16], in [17] and in [18] was “inactive” throughout. Also, the Potency result in experiment [19] is “inactive”.

As for `CCN(CC)C(=O)C(C)Oc1cccc2ccccc12` (stereo not drawn), the Potency result in experiment [1], in experiment [2], in experiment [3], in [4], in experiment [5] and in experiment [6] was “inactive” each time. In addition, the Potency result in experiment [7], in [8], in [20], in experiment [12], in experiment [13] and in experiment [14] was “inactive” in each case. Also, the Potency entry in experiment [15], in experiment [17], in experiment [18] and in experiment [19] was “inactive” each time.

As for `COc1nc(C)nc(NC(=O)NS(=O)(=O)c2ccccc2Cl)n1`, the Potency entry in [1], in [2], in experiment [3], in [4], in experiment [5] and in experiment [6] was “inactive” throughout. In addition, the Potency result in [7], in [8], in [9], in [10], in experiment [11] and in experiment [12] was “inactive” throughout. Further, the Potency entry in [14], in experiment [15], in [16], in [17] and in experiment [19] was “inactive” each time.

Consider `OCc1ccco1`, for which the Potency result in [1], in experiment [2], in [3], in [4], in experiment [5] and in experiment [6] was “inactive” in each case. In addition, the Potency result in experiment [7], in [8], in experiment [9], in experiment [10], in experiment [11] and in [12] was “inactive” in each case. Moreover, the Potency result in [13], in [14], in experiment [15], in experiment [16], in experiment [17] and in experiment [18] was “inactive” throughout. In addition, the Potency result in experiment [19] was “inactive”.

As for `C#CCOS(=O)OC1CCCCC1Oc1ccc(C(C)(C)C)cc1` (stereo not drawn), the Potency in experiment [1] is 68.7 µM (active) and inactive; in experiment [2], 19.4 µM (active) and 19.3 µM (active); in experiment [19], “inactive and 54.5 µM (active)”. Further, the Potency result in [3], in experiment [4], in experiment [5], in [6], in experiment [7] and in experiment [8] was “inactive” throughout. Besides, the Potency entry in experiment [9], in [11], in experiment [12], in experiment [13], in experiment [14] and in [17] was “inactive” throughout. The Potency entry in experiment [18] was “inactive”.

As to `CCNc1nc(Cl)nc(NC(C)(C)C#N)n1`, the Potency result in [1], in [2], in [3], in experiment [4], in [5] and in experiment [6] was “inactive” throughout. For the same molecule, the Potency result in [7], in experiment [8], in experiment [9], in experiment [10], in [11] and in experiment [12] was “inactive” throughout. The Potency entry in experiment [13], in experiment [14], in experiment [15], in experiment [16], in experiment [17] and in [18] was “inactive” throughout. Further, in [19], the Potency result is “inactive”.

Consider `C[C@H]1CCCC(=O)CCC/C=C/c2cc(O)cc(O)c2C(=O)O1`, for which the Potency in experiment [1] is 58.9 µM (active) and inactive. Besides, the Potency entry in experiment [2], in experiment [3], in [4], in experiment [5], in [6] and in experiment [7] was “inactive” in each case. For the same molecule, the Potency entry in [8], in [20], in experiment [11], in experiment [12], in experiment [13] and in experiment [14] was “inactive” each time. The Potency entry in [15], in experiment [17], in experiment [18] and in experiment [19] was “inactive” in each case.
